# Measurements reported in paper PMC7862700, “An all-to-all approach to the identification of sequence-specific readers for epigenetic DNA modifications on cytosine”.
# How the values were obtained:
# Test in all cases: DAPPL (digital affinity profiling via proximity ligation, sequencing); 10 mM Tris-HCl pH 7.5, 50 mM NaCl, 1 mM DTT, 4% glycerol, room temperature, 30 min; GST-TFs on glutathione beads, 16-mer random dsDNA library, 0.1% formaldehyde crosslink after washing; high values mean tight binding
# FLI1 = target: T1, FLI1 (Homo sapiens, UniProt Q01543 1-452); details: protein: recombinant; tags: N-terminal GST; dsDNA, one strand shown
# T1 sequence: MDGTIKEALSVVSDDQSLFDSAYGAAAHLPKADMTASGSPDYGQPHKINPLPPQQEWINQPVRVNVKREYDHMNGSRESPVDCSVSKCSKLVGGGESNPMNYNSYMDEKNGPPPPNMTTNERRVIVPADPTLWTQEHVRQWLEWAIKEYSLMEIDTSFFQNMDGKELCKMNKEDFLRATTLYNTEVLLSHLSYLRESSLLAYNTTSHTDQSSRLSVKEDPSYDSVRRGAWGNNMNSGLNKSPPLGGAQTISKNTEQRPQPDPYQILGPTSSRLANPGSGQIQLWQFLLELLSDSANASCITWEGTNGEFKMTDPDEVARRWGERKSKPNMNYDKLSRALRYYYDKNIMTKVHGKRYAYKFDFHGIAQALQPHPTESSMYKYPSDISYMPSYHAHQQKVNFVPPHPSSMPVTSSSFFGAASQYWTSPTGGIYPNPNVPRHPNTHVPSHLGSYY
# In short: (§1)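 Pools were built from human transcription factors expressed in yeast as GST fusions, captured on glutathione beads and DNA-barcoded, along with a tag-only sample. Incubation with 200 nmole of a 16-mer random double-stranded DNA library lasted 30 min at room temperature in Tris/NaCl/DTT/glycerol buffer, and was followed by washing, 0.1% formaldehyde crosslinking, proximity ligation, PCR amplification and Illumina NextSeq500 sequencing. Binding signal is the quotient of each hexamer's read frequency for a factor and its frequency for the tag-only sample.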
# ELK1 = target: T2, ELK1 (Homo sapiens, UniProt P19419 1-428); details: protein: recombinant; tags: N-terminal GST; dsDNA, one strand shown
# T2 sequence: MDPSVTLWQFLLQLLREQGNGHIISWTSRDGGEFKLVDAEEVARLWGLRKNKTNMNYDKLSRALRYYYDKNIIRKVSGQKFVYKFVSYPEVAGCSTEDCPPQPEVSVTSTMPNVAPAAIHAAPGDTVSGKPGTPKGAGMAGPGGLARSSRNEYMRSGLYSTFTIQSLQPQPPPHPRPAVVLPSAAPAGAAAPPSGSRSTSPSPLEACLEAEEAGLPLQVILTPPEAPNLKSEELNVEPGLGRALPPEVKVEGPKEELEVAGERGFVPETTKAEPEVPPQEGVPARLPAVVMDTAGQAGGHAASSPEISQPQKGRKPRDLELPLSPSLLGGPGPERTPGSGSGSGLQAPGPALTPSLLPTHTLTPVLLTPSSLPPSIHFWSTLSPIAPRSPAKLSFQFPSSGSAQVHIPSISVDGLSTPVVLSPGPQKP
# In short: as §1
# GABPA = target: T3, GABPA (Homo sapiens, UniProt Q06546 1-454); details: protein: recombinant; tags: N-terminal GST; dsDNA, one strand shown
# T3 sequence: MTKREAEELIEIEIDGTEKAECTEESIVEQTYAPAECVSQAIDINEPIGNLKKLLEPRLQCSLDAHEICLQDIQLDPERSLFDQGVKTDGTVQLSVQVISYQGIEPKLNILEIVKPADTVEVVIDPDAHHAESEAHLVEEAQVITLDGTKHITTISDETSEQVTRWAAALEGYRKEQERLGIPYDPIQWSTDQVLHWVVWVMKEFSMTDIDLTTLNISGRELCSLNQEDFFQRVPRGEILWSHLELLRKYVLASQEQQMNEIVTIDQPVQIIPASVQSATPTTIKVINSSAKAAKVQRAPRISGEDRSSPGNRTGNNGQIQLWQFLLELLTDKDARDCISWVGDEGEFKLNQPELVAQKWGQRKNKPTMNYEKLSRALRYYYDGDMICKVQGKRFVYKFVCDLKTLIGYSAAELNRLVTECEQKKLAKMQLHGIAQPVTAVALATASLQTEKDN
# In short: as §1
# ERG = target: T4, ERG (Homo sapiens, UniProt P11308 1-479); details: protein: recombinant; tags: N-terminal GST; dsDNA, one strand shown
# T4 sequence: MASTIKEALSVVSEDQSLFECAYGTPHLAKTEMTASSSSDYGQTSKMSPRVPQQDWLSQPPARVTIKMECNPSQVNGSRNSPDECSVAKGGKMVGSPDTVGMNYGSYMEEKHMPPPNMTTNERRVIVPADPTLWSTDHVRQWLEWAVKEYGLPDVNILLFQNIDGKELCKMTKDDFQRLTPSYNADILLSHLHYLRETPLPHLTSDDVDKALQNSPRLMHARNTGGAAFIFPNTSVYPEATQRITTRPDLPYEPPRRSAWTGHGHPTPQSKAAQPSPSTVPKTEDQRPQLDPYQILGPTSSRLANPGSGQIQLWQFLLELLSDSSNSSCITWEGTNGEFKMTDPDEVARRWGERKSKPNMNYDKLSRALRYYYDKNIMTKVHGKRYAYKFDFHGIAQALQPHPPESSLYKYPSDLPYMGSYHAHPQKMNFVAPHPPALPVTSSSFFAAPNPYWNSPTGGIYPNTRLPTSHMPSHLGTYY
# In short: as §1
# ELF1 = ELF1 (Homo sapiens, UniProt P32519 1-619); details: protein: recombinant; tags: N-terminal GST; dsDNA, one strand shown
# ELF1, sequence (P32519 whole entry): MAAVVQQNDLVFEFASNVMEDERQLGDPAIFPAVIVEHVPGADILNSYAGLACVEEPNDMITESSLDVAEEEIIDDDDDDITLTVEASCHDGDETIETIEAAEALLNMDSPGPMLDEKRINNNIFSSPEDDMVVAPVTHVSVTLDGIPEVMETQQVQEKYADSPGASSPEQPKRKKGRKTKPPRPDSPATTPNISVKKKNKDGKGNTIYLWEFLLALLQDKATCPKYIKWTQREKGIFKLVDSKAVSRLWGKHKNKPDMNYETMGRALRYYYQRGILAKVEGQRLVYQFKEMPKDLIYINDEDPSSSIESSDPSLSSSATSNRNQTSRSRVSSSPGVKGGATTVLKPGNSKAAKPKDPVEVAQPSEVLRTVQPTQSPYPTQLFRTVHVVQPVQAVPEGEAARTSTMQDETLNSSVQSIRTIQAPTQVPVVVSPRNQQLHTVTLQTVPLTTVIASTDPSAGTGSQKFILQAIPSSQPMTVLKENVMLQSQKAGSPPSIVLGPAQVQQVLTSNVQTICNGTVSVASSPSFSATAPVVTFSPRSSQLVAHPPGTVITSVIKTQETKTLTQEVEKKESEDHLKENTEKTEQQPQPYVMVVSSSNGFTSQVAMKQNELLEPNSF
# In short: as §1
# EHF = target: T5, EHF (Homo sapiens, UniProt Q9NZC4 1-300); details: protein: recombinant; tags: N-terminal GST; dsDNA, one strand shown
# T5 sequence: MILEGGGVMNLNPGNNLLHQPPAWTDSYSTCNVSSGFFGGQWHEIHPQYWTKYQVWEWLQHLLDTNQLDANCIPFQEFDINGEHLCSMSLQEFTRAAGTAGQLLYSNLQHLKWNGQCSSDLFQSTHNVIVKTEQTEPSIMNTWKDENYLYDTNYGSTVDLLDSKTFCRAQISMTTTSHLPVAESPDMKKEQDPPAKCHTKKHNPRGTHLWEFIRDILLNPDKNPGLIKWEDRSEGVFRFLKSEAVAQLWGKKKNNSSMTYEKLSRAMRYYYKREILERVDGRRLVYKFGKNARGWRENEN
# In short: as §1
# SPI1 = SPI1 (Homo sapiens, UniProt P17947 1-270); details: protein: recombinant; tags: N-terminal GST; dsDNA, one strand shown
# In short: as §1
# SPIB = SPIB (Homo sapiens, UniProt Q01892 1-262); details: protein: recombinant; tags: N-terminal GST; dsDNA, one strand shown
# SPIB, sequence (Q01892 whole entry): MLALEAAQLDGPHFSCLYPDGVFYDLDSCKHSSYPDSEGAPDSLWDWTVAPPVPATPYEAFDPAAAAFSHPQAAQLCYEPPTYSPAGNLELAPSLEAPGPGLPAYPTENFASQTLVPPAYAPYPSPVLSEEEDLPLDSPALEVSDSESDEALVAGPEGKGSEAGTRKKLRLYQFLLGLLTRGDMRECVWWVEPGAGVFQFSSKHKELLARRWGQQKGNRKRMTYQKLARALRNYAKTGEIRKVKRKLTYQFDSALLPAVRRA
# In short: as §1
# ELK3 = target: T6, ELK3 (Homo sapiens, UniProt P41970 1-407); details: protein: recombinant; tags: N-terminal GST; dsDNA, one strand shown
# T6 sequence: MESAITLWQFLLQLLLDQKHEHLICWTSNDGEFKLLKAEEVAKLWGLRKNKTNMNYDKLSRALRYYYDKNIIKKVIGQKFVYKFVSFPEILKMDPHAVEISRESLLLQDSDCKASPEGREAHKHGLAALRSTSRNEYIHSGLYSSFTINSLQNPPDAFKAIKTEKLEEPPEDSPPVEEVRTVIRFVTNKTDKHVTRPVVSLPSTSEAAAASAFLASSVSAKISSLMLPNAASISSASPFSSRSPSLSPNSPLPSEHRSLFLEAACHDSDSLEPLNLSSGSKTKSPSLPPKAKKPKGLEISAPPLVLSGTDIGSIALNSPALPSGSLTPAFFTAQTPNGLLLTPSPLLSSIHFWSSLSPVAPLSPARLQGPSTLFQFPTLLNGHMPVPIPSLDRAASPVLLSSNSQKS
# In short: as §1
# FEV = target: T7, FEV (Homo sapiens, UniProt Q99581 1-238); details: protein: recombinant; tags: N-terminal GST; dsDNA, one strand shown
# T7 sequence: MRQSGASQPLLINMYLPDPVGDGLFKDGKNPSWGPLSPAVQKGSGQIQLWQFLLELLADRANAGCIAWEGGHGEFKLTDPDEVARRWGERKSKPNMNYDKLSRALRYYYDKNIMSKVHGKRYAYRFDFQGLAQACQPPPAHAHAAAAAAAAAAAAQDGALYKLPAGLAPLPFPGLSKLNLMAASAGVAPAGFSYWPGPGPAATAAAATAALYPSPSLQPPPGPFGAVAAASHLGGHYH
# In short: as §1
# ETV5 = ETV5 (Homo sapiens, UniProt P41161 1-510); details: protein: recombinant; tags: N-terminal GST; dsDNA, one strand shown
# ETV5, sequence (P41161 whole entry): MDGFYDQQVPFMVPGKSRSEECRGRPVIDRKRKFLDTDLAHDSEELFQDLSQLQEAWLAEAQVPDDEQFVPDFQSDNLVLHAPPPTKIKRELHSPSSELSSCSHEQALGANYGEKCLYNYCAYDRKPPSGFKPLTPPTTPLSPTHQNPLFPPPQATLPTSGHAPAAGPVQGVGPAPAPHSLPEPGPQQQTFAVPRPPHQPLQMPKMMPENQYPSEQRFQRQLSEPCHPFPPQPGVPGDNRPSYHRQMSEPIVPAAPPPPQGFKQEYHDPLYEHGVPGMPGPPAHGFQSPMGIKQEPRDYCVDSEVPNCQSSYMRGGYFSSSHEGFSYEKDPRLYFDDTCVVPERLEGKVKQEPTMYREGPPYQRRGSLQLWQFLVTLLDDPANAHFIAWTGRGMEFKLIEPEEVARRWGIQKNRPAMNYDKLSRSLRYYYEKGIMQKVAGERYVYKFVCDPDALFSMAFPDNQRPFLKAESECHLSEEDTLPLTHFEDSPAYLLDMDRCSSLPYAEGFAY
# In short: as §1
# HSF1 = HSF1 (Homo sapiens, UniProt Q00613 1-529); details: protein: recombinant; tags: N-terminal GST; chain copies: 3; dsDNA, one strand shown
# HSF1, sequence (Q00613 whole entry): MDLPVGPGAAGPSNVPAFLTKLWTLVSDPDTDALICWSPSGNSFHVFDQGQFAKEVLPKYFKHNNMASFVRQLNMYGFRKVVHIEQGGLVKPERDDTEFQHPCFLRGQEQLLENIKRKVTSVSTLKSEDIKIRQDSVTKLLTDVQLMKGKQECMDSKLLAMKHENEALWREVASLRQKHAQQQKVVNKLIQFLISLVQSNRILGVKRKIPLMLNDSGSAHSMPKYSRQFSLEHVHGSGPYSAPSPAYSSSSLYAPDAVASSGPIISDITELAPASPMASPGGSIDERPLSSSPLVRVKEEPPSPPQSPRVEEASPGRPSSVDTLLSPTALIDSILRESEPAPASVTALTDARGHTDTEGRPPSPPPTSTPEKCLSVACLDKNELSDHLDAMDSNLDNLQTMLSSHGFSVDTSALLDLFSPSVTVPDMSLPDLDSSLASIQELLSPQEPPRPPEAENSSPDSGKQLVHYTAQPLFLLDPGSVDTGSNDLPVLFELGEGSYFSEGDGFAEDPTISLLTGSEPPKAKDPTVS
# In short: as §1
# SPIC = target: T8, SPIC (Homo sapiens, UniProt Q8N5J4 1-248); details: protein: recombinant; tags: N-terminal GST; dsDNA, one strand shown
# T8 sequence: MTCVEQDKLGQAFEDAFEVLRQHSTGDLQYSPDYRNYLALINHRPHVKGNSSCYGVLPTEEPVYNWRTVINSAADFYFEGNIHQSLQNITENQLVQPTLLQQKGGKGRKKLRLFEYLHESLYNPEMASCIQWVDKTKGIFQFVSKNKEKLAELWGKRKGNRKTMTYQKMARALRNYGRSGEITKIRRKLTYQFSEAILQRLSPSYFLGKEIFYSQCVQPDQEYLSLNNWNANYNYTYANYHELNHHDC
# In short: as §1
# ELF4 = ELF4 (Homo sapiens, UniProt Q99607 1-663); details: protein: recombinant; tags: N-terminal GST; dsDNA, one strand shown
# ELF4, sequence (Q99607 whole entry): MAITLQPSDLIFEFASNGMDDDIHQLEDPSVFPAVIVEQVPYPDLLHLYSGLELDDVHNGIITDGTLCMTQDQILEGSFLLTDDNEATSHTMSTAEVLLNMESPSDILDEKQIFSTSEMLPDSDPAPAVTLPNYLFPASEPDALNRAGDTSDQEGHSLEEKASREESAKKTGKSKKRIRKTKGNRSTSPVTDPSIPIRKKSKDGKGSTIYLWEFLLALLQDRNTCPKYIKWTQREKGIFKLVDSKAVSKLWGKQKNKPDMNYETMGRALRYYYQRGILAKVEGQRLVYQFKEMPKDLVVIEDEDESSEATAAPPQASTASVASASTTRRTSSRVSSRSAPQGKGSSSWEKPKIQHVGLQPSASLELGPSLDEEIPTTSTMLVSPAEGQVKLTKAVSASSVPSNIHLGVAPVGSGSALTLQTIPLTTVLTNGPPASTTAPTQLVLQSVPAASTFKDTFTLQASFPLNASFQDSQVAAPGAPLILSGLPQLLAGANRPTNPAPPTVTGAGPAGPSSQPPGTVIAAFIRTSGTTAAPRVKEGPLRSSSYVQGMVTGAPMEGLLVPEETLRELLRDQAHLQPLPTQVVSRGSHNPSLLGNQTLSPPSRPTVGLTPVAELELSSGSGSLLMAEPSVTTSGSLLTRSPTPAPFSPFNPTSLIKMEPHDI
# In short: as §1
# ELK4 = target: T9, ELK4 (Homo sapiens, UniProt P28324-2 1-405); details: protein: recombinant; tags: N-terminal GST; dsDNA, one strand shown
# T9 sequence: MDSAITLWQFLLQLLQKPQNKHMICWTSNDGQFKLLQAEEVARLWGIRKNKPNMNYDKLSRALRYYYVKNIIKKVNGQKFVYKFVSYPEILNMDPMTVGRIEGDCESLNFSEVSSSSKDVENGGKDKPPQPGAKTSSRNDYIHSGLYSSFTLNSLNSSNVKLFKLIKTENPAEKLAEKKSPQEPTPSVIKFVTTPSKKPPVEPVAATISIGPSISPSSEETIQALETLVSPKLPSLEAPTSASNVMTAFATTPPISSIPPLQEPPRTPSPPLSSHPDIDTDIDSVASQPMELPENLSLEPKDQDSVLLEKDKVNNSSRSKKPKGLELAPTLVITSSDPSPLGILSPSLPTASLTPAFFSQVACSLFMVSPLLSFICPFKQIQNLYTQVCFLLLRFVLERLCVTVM
# In short: as §1
# ETV2 = target: T10, ETV2 (Homo sapiens, UniProt O00321 1-342); details: protein: recombinant; tags: N-terminal GST; dsDNA, one strand shown
# T10 sequence: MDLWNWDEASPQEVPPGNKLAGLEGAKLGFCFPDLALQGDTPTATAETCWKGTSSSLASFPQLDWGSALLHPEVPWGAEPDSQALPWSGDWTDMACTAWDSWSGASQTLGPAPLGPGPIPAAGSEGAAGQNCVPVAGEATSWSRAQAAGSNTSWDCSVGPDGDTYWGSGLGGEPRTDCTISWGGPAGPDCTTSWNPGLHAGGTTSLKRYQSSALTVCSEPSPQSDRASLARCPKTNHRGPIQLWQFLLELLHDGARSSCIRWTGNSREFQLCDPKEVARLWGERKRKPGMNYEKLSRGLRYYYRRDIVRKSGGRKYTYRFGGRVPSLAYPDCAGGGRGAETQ
# In short: as §1
# ELF3 = target: T11, ELF3 (Homo sapiens, UniProt P78545 1-371); details: protein: recombinant; tags: N-terminal GST; dsDNA, one strand shown
# T11 sequence: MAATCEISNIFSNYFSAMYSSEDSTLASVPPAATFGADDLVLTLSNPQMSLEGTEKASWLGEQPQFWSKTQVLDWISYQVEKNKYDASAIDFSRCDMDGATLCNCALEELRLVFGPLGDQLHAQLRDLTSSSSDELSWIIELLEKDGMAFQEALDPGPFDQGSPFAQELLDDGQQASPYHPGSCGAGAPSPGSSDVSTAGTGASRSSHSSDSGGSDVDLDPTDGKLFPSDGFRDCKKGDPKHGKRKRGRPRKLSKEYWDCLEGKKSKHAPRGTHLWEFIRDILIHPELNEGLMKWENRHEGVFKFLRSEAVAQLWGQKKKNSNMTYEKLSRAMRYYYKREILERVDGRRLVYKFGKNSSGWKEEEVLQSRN
# In short: as §1
# CRX = CRX (Homo sapiens, UniProt O43186 1-299); details: protein: recombinant; tags: N-terminal GST; dsDNA, one strand shown
# CRX, sequence (O43186 whole entry): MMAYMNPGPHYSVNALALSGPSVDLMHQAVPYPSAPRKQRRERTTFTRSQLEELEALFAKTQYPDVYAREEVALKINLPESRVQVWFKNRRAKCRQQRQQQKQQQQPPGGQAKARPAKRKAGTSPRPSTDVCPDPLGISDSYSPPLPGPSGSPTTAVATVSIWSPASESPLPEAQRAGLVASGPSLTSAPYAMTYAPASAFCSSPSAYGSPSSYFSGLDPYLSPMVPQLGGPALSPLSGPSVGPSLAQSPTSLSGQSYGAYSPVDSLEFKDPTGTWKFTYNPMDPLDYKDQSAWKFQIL
# In short: as §1
# ETV1 = ETV1 (Homo sapiens, UniProt P50549 1-477); details: protein: recombinant; tags: N-terminal GST; dsDNA, one strand shown
# ETV1, sequence (P50549 whole entry): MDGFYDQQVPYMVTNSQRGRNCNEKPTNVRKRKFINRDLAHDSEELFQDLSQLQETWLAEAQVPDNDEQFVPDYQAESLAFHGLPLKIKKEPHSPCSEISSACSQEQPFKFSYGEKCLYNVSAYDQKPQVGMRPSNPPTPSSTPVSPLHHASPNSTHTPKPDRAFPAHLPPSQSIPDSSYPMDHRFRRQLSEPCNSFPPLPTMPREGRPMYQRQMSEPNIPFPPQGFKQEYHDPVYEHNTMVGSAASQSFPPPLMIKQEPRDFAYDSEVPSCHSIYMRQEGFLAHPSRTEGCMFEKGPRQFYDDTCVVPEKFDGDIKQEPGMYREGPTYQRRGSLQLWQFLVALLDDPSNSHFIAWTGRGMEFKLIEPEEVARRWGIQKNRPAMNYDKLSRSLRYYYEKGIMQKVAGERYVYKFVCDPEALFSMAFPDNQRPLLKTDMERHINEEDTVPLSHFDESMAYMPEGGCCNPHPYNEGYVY
# In short: as §1
sequence,measurement,setting,value
TGGTAA,binding signal,FLI1,"1.28 fold enrichment (6-mer frequency, TF over GST control)"
same,binding signal,ELK1,"1.33 fold enrichment (6-mer frequency, TF over GST control)"
same,binding signal,GABPA,"1.32 fold enrichment (6-mer frequency, TF over GST control)"
same,binding signal,ERG,"1.28 fold enrichment (6-mer frequency, TF over GST control)"
same,binding signal,ELF1,"1.28 fold enrichment (6-mer frequency, TF over GST control)"
same,binding signal,EHF,"1.37 fold enrichment (6-mer frequency, TF over GST control)"
same,binding signal,SPI1,"1.28 fold enrichment (6-mer frequency, TF over GST control)"
same,binding signal,SPIB,"1.4 fold enrichment (6-mer frequency, TF over GST control)"
same,binding signal,ELK3,"1.32 fold enrichment (6-mer frequency, TF over GST control)"
same,binding signal,FEV,"1.15 fold enrichment (6-mer frequency, TF over GST control)"
same,binding signal,ETV5,"1.23 fold enrichment (6-mer frequency, TF over GST control)"
same,binding signal,HSF1,"1.45 fold enrichment (6-mer frequency, TF over GST control)"
same,binding signal,SPIC,"1.09 fold enrichment (6-mer frequency, TF over GST control)"
same,binding signal,ELF4,"1.23 fold enrichment (6-mer frequency, TF over GST control)"
same,binding signal,ELK4,"1.39 fold enrichment (6-mer frequency, TF over GST control)"
same,binding signal,ETV2,"1.3 fold enrichment (6-mer frequency, TF over GST control)"
same,binding signal,ELF3,"1.15 fold enrichment (6-mer frequency, TF over GST control)"
same,binding signal,CRX,"1.51 fold enrichment (6-mer frequency, TF over GST control)"
same,binding signal,ETV1,"1.27 fold enrichment (6-mer frequency, TF over GST control)"
